Reference: ChEMBL document CHEMBL3988442, “University of Dundee, Small-Polar-MMV Screening Library” (2021)
About 13,000 (27%) of roughly 48,000 compounds showed an effect of 50% or more. This is one part of the list.

System: Wolbachia pipientis
Experiment: Anti-Wolbachia Cell-Based Screen
Format: functional
Parameters: scale not given: in the data most compounds retested in dose-response had high values
Details: 5 µM

SMILES | Percent Effect [%]
CC(C)CN1C(=O)CC[C@H]2CN(C(=O)c3ncc[nH]3)CC[C@H]21 | 5.326
N#CC1(NC(=O)COc2cc(Cl)cc(Cl)c2)CCOCC1 | -7.839
O=C(C1CCCS1)N1CCOc2cccc(F)c21 (stereo not given) | -0.5094
COc1ccc(F)cc1CN1CCCn2nc(CNS(C)(=O)=O)cc2C1 | 6.854
Cc1cccc(CN2CCCC2c2cccc(CCC(=O)O)n2)c1 (stereo not given) | 96.42
NC(=O)c1c(NC(=O)C2CCCO2)sc2c1CCc1ccccc1-2 (stereo not given) | 117
CCS(=O)(=O)N1CCc2nnc(CN(C)C(C)C)n2CC1 | -16.92
Cc1ccccc1C(C(=O)N(C)CCc1cn[nH]c1)N(C)C (stereo not given) | 13.24
CC(=O)NCC1CCN(C(=O)NCc2ccc3c(c2)OCCO3)CC1 | -6.191
COc1cccc(CN(C)Cc2nc3c(cnn3C)c(=O)[nH]2)c1OC | 14.32
Cc1cc(N2CCCC(O)(CN(C)C)CC2)nc(-c2ccccc2)n1 (stereo not given) | 2.269
CC(C)Cc1nc(CSCC(=O)N2CCC(C)CC2)no1 | 4.489
COC(=O)[C@H]1CN(C(=O)NC(C)C)CCN1C(=O)CSC | 4.68
Cc1cccc(CC(=O)Nc2cccnc2N2CCC(CO)CC2)c1 | -12.05
O=C1CCN(C(=O)CCc2cc(Br)cs2)CCN1 | -5.326
O=C(c1cnc(COc2ccccc2)nc1O)N1CCOCC1 | 1.405
COc1ccc(C(=O)Cn2cnnc2[S+](C)[O-])cc1Cl (stereo not given) | -30.86
CCCc1nc(C(=O)N2CCn3nc(C(=O)OC)cc3C2)cs1 | 111.4
CC(O)CN(C)C(=O)Nc1ccn(-c2cccc(C(F)(F)F)c2)n1 (stereo not given) | -1.587
Cc1cnc(N2C[C@@H]3[C@@H](C2)OCC(=O)N3CC2CC2)nc1 | 5.534
CN(C)S(=O)(=O)NCCn1nc(-c2ccccc2)n(C)c1=O | -0.1642
COc1ccc(CN(C)C(=O)c2nnc(CN(C)C)o2)cc1 | -11.59
Cc1n[nH]c(C)c1-c1nccnc1CC1CCNC1 (stereo not given) | 100.9
CC(=O)N1CCCN(C(=O)c2cnc(OC(C)C)c(Cl)c2)CC1 | -53.74

SMILES | Percent Effect [%]
CCN(CC)CC(=O)N1CCN(CCc2ccncc2)CC1 | -8.418
CC(C)(C)NC(=O)[C@@H]1CNC[C@]12Cc1ccccc1C(=O)N2 | 114.2
O=C(c1ccco1)N1CCCC2(CCN(CCN3CCCC3)C2=O)C1 (stereo not given) | 0.2637
CCCOc1ccc(Cl)cc1CNc1ncnc2oc(C)nc12 | -1.031
CC(C)CNC(=O)CNC(=O)NC(C)COc1ccccc1F (stereo not given) | 103.7
N#Cc1cccnc1N1CCCC(CO)(Cc2ccccc2F)C1 (stereo not given) | 12.54
Cc1nn(C)c(N2CCOCC2)c1CNCc1ccc2c(c1)OCO2 | 96.35
Cc1cc(Nc2ncccn2)nc(C2CCCN(CCO)C2)n1 (stereo not given) | 168.6
Cc1cc(Nc2cnccn2)nc(C2CCCN(CCO)C2)n1 (stereo not given) | 125
Cc1n[nH]cc1CNC1(Cc2ccc(Br)cc2)CCCCC1 | 13.31
Cc1nc(O)c2nnn(C[C@H]3CCCN3C(=O)CCC3CCCC3)c2n1 | 2.096
CN1CCN(c2ncccn2)CC1C(N)=O (stereo not given) | 76.51
CCOC(=O)CCNC(=O)N1CCN(c2nc3ccccc3n2C)CC1 | -6.682
Cc1nc(NC(=O)NC2CC(=O)N(C(C)C)C2)nn1C(C)C (stereo not given) | -10.65
CCOCC(=O)N1CCn2cc(CN(C)Cc3ccco3)nc2C1 | -7.292
Cc1nc(C2CCNCC2)cc(N2CCCC(C(=O)NCCCO)C2)n1 (stereo not given) | 12.53
Cc1csc(CNC(=O)NCC2(c3ccc4c(c3)OCO4)CC2)n1 | 126.6
CC1CN(C(=O)c2cc[nH]c(=O)c2)c2ccccc21 (stereo not given) | 6.091
CC(C)(C)C(=O)NCCc1cc2nc(-c3ccncc3)ccn2n1 | 129.3
COCCCC1(CO)CCCN(Cc2nccs2)C1 (stereo not given) | 3.777
O=C(Cn1cnc2cc3c(cc21)OCCCO3)NC1CCCCC1 | 96.56
COCC(=O)N1CC[C@@H](OCC2CC2)[C@@H]1Cc1cccnc1.O=C(O)C(F)(F)F | 1.513
CCc1nc(C)c(C(=O)N(C)Cc2cnn(-c3cccc(OC)c3)c2)s1 | -4.854
Cc1ccc(CN2CCOC3(COCCN(S(C)(=O)=O)C3)C2)o1.O=C(O)C(F)(F)F (stereo not given) | -4.149

SMILES | Percent Effect [%]
CN1CCN(Cc2cccnc2)C2(CCN(Cc3ccccn3)C2)C1=O.O=C(O)C(F)(F)F.O=C(O)C(F)(F)F.O=C(O)C(F)(F)F (stereo not given) | 9.415
COCCN1CCO[C@@H]2CN(C(=O)Cc3cccc(F)c3)CC[C@@H]2C1.O=C(O)C(F)(F)F | 6.529
Cc1c(F)cc(C(=O)O)cc1S(=O)(=O)Nc1ccc2c(c1)OCCO2 | -12.89
CCOCCCNC(=O)NC(C)c1ccc(-n2cncn2)cc1 (stereo not given) | -14.96
COCCN(CCOC)C(=O)c1cccc(Cn2nc(C)cc2C)c1 | -2.572
O=C(CCn1cncn1)N1C[C@H]2CC[C@@H]1CN(Cc1cccnc1)C2 | 2.407
COc1cc(C)ccc1OCCC(=O)N1CCCC1Cn1cccn1 (stereo not given) | 6.133
CC(=O)N1CCCN(C(=O)NCc2ccc(-c3ccn[nH]3)cc2)CC1 | 101.6
CCN(C)CCNC(=O)Cc1nc(-c2ccco2)oc1C | -18.21
CCC(O)CN(C)Cc1nnc2ccccn12 (stereo not given) | -1.119
Cn1cc(CN2CC[C@@H]3O[C@H](C(=O)N4CCOCC4)C[C@@H]32)cn1 | 5.245
CN(Cc1ccsc1)C(=O)CNC(=O)N1CCc2ccccc2C1 | 90.63
NC(=O)c1ccc(OCCCN2CCC3(CC2)OCCCC3O)cc1 (stereo not given) | 101.3
Cc1ncsc1CN1C[C@H](C(=O)N2CCCO2)[C@@H]2CCO[C@@H]2C1.O=C(O)C(F)(F)F.O=C(O)C(F)(F)F | -11.3
Cc1cccc(-c2ccc(C(=O)NCCN(C)C3CC3)c(=O)[nH]2)c1 | -2.901
O=C(c1coc(COc2cccc3cnccc23)n1)N1CCSCC1 | -33.47
Cc1nnc2n1CCN(CC(O)CN1CCC(C)CC1)C2 (stereo not given) | -0.2217
CC(=O)N1[C@H](Cn2cncn2)C[C@@H]2CN(c3ccc(C)nn3)CC[C@@H]21 | 0.7192
Cc1ccc(OCC(=O)N2CCCC(n3nc(C)nc3C)C2)cc1 (stereo not given) | 110.7
CN(C)S(=O)(=O)N1CCCC(c2cccc(Cc3ccccc3F)n2)C1 (stereo not given) | 93.31
O=C(C1CCCO1)N1CCC2(CC1)COCCN(Cc1cccnc1)C2.O=C(O)C(F)(F)F.O=C(O)C(F)(F)F (stereo not given) | 128.2
O=C(CN(Cc1cccc(F)c1)CC1CCCO1)N1CCCC1 (stereo not given) | 12.97
Cc1cncc(C(=O)N2CCCC3(CCCN3S(C)(=O)=O)C2)c1 (stereo not given) | -8.185
CCCS(=O)(=O)N1CCN(c2cc(-n3nc(C)cc3C)nc(C)n2)CC1 | 56.72

SMILES | Percent Effect [%]
CC(NC(=O)NCc1cccc(Cl)c1)(C(=O)O)c1ccco1 (stereo not given) | 5.605
CC1(C)CC1(C(=O)N1CC(c2cccnc2)C1)c1ccc(F)cc1 (stereo not given) | -9.092
CCOc1cc(-c2cc(=O)n3c(n2)CCCCC3)ccc1O | 95.98
Cc1noc(Cl)c1CCC(=O)N1CCc2sccc2C1 | 4.589
CCC(C)Oc1cc(C(=O)Nc2nccs2)ccn1 (stereo not given) | -12.97
Cc1ccc(F)c(S(=O)(=O)N2CCCC2c2ccncc2)c1 (stereo not given) | 113.4
Cl.Cl.FC(F)(F)c1cccc(-c2c[nH]c(C3CCCN3)n2)c1 (stereo not given) | -28.55
CC(c1ncc(C(C)(C)C)o1)N1CCN(Cc2ccco2)CC1 (stereo not given) | 19.54
CC(C)NC(=O)C1CN(C(=O)Nc2ccccc2)CC12CCOCC2 (stereo not given) | 0.6544
CCc1nc(CN(C)Cc2nnc(-c3cccs3)o2)cs1 | -11.05
CCN(Cc1ccncc1)c1cc(C2CCCNC2)nc(C)n1 (stereo not given) | 103.1
O=C(c1cscn1)N1C[C@@H](Oc2cccnc2)[C@H]2OCCC[C@H]21 | 101.6
CC(C)NC(=O)Cn1cc(-c2ccccc2)cn1 | 1.398
Cc1cc2ccncc2n1CC1(O)CCN(C(=O)c2ccccn2)CC1 | 79.68
COC(CNC(=O)c1cc(C)on1)c1ccccc1C (stereo not given) | 2.502
COc1cc([C@@H]2N[C@H](c3nccs3)Cc3ccsc32)cc(OC)c1OC | 111.7
CN(Cc1ccsc1)C(=O)c1n[nH]c(N)c1-c1ccccc1 | 96.05
COCCC(=O)NCC1Cn2nnc(-c3cccc(F)c3)c2CO1 (stereo not given) | -4.513
CS(=O)(=O)Nc1ccc(CNC(=O)CN2CCc3ccccc32)cc1 | 8.101
c1nc(N2CCCC2)ncc1CN1CCCC(CN2CCCCC2)C1 (stereo not given) | 95.39
COCCn1ccnc1C1CCCN(C(=O)c2ccncc2F)C1 (stereo not given) | 0
CN(Cc1ccsc1)C(=O)Nc1cccc(N2CCOC2=O)c1 | 1.632
N#Cc1c(Cl)nsc1NCc1ccc(N2CCSCC2)cc1 | -6.213
